According to PubChem BioAssay (NCI):
This is part of a sample that, as a whole, favours compounds with a hit. Of some 83,000 tested, about 20% had one in any assay.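 Testing used 96-well plates and a 48-hour single-concentration exposure. Example: -40 means 40% of the starting cells died.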 The source made the active and inactive calls. How the source made its calls: active means growth percent below 10; inactive means the rest.

Legend:
Test in all cases: NCI-60 one-dose screen, 48 h (100 = growth as untreated, 0 = no growth, -100 = all killed)
NCI-H23 lung = settings: 10 µM unless noted
NCI-H226 lung = settings: 10 µM unless noted
NCI-H322M lung = settings: 10 µM unless noted
HOP-62 NSCLC = settings: 10 µM unless noted
NCI-H460 lung = settings: 10 µM unless noted
HOP-92 NSCLC = settings: 10 µM unless noted
NCI-H522 lung = settings: 10 µM unless noted
A549/ATCC NSCLC = settings: 10 µM unless noted
786-0 renal = settings: 10 µM unless noted
COLO 205 colon = settings: 10 µM unless noted
DU-145 prostate = settings: 10 µM unless noted
K-562 leukemia = settings: 10 µM unless noted
MALME-3M melanoma = settings: 10 µM unless noted
MDA-MB-231 breast = settings: 10 µM unless noted
RXF 393 renal = settings: 10 µM unless noted
SF-268 CNS = settings: 10 µM unless noted
SF-295 CNS = settings: 10 µM unless noted
SF-539 CNS = settings: 10 µM unless noted
UACC-257 melanoma = settings: 10 µM
M14 melanoma = settings: 10 µM unless noted

Measured: growth

COc1ccc(CN2C(=O)/C(=C/c3nc(CO)cs3)SC2=S)cc1
inactive: NCI-H23 lung 92.6% | NCI-H226 lung 101% | NCI-H322M lung 97.5% | HOP-62 NSCLC 104% | NCI-H460 lung 100% | HOP-92 NSCLC 63.4% | NCI-H522 lung 35.6% | A549/ATCC NSCLC 95.7% | 786-0 renal 51.2% | COLO 205 colon 118% | DU-145 prostate 96.5% | K-562 leukemia 52.6% | MALME-3M melanoma 93.2% | MDA-MB-231 breast 79.5% | RXF 393 renal 95.3% | SF-268 CNS 98.8% | SF-295 CNS 106% | SF-539 CNS 70.1% | UACC-257 melanoma 93.6% | M14 melanoma 86.4%

O=S(=O)(Nc1cc(Cl)c(F)c(Cl)c1)c1ccc(-c2cnc(C3CC3)o2)cc1
inactive: NCI-H23 lung 45.3% | NCI-H226 lung 49.4% | NCI-H322M lung 49.9% | HOP-62 NSCLC 36.2% | NCI-H460 lung 16.5% | HOP-92 NSCLC 63% | NCI-H522 lung 32.8% | A549/ATCC NSCLC 41.5% | 786-0 renal 43.5% | DU-145 prostate 24.4% | K-562 leukemia 15% | MALME-3M melanoma 55% | MDA-MB-231 breast 56.2% | SF-268 CNS 73.9% | SF-295 CNS 16.8% | SF-539 CNS 19.2% | UACC-257 melanoma 70.3% | M14 melanoma 23%
active: COLO 205 colon 8.82% | RXF 393 renal 5.28%

O=C1Nc2ccc(Br)cc2/C1=N\c1nnc(-c2ccc(Cl)cc2)o1
inactive: NCI-H23 lung 79.8% | NCI-H226 lung 80.3% | NCI-H322M lung 94.2% | HOP-62 NSCLC 66% | NCI-H460 lung 46.3% | HOP-92 NSCLC 79.7% | NCI-H522 lung 59.8% | A549/ATCC NSCLC 54% | 786-0 renal 91.4% | COLO 205 colon 83.3% | DU-145 prostate 73.3% | K-562 leukemia 16.9% | MALME-3M melanoma 34.1% | MDA-MB-231 breast 75.2% | RXF 393 renal 87.9% | SF-268 CNS 75.2% | SF-295 CNS 75.1% | SF-539 CNS 64.5% | UACC-257 melanoma 91.6% | M14 melanoma 51.2%

N/C(=N\c1nc2c(Cl)cccc2s1)C(Cl)(Cl)Cl
inactive: NCI-H23 lung 93.2% | NCI-H226 lung 107% | HOP-62 NSCLC 40.8% | NCI-H460 lung 24.2% | HOP-92 NSCLC 64.3% | NCI-H522 lung 89.1% | A549/ATCC NSCLC 30% | 786-0 renal 90.9% | COLO 205 colon 51.9% | K-562 leukemia 91.3% | MALME-3M melanoma 104% | MDA-MB-231 breast 76.1% | RXF 393 renal 55.2% | SF-268 CNS 81% | SF-295 CNS 20.1% | SF-539 CNS 71.1% | UACC-257 melanoma 90.7% | M14 melanoma 97.7%
active: NCI-H322M lung 0.236% | DU-145 prostate 3.92%

COc1cc(CNC(=O)/C=C/c2ccccc2)ccc1OCC(=O)NO
inactive: NCI-H23 lung 103% | NCI-H226 lung 97.4% | NCI-H322M lung 103% | HOP-62 NSCLC 102% | NCI-H460 lung 109% | HOP-92 NSCLC 98.4% | NCI-H522 lung 89.9% | A549/ATCC NSCLC 101% | 786-0 renal 103% | COLO 205 colon 102% | DU-145 prostate 103% | K-562 leukemia 88.9% | MALME-3M melanoma 84.9% | MDA-MB-231 breast 98.4% | RXF 393 renal 111% | SF-268 CNS 101% | SF-295 CNS 102% | SF-539 CNS 100% | UACC-257 melanoma 91.5% | M14 melanoma 100%

COc1cc(C2=NN(C(C)=O)C(c3ccc(N4CCOCC4)cc3)C2)cc(OC)c1OC (stereo not given)
inactive: NCI-H23 lung 86.8% | NCI-H226 lung 96.5% | NCI-H322M lung 88.1% | HOP-62 NSCLC 91.8% | NCI-H460 lung 103% | HOP-92 NSCLC 92.4% | NCI-H522 lung 89.7% | A549/ATCC NSCLC 104% | 786-0 renal 95.5% | COLO 205 colon 106% | DU-145 prostate 107% | K-562 leukemia 114% | MALME-3M melanoma 94.4% | MDA-MB-231 breast 92% | RXF 393 renal 108% | SF-268 CNS 99% | SF-295 CNS 101% | SF-539 CNS 102% | UACC-257 melanoma 103% | M14 melanoma 84.1%

O=C(/C=C/Nc1ccc(S(=O)(=O)O)cc1)c1ccc(F)cc1
inactive: NCI-H23 lung 95.9% | NCI-H226 lung 98.5% | NCI-H322M lung 102% | HOP-62 NSCLC 117% | NCI-H460 lung 101% | HOP-92 NSCLC 96.2% | NCI-H522 lung 98.5% | A549/ATCC NSCLC 101% | 786-0 renal 106% | COLO 205 colon 101% | DU-145 prostate 103% | K-562 leukemia 106% | MALME-3M melanoma 105% | MDA-MB-231 breast 106% | RXF 393 renal 99.9% | SF-268 CNS 102% | SF-295 CNS 98.7% | SF-539 CNS 94% | UACC-257 melanoma 101% | M14 melanoma 96%

CCCCCCNC(=O)Oc1ccc(/C(=C(\C)c2ccc(OC)cc2)c2ccc(OCCN(C)C)cc2)cc1
inactive: NCI-H23 lung 84.4% | NCI-H226 lung 105% | NCI-H322M lung 89% | HOP-62 NSCLC 89.8% | NCI-H460 lung 67.6% | HOP-92 NSCLC 50.4% | NCI-H522 lung 98% | A549/ATCC NSCLC 74.7% | 786-0 renal 62.3% | COLO 205 colon 90.4% | DU-145 prostate 96.8% | MDA-MB-231 breast 71.8% | RXF 393 renal 52.1% | SF-268 CNS 78.3% | SF-295 CNS 80.8% | SF-539 CNS 45.3%
active: K-562 leukemia 9.79% | MALME-3M melanoma 1.42% | UACC-257 melanoma 9.83% | M14 melanoma 6.24%

Oc1ccc(CSc2nnc(-c3ccccc3)o2)c2cccnc12
active: NCI-H460 lung 2.23% | HOP-92 NSCLC -3.86% | SF-295 CNS 2.18% | UACC-257 melanoma 6.39%
inactive: NCI-H23 lung 27.8% | NCI-H226 lung 51.2% | NCI-H322M lung 25.7% | HOP-62 NSCLC 13.8% | NCI-H522 lung 22.6% | A549/ATCC NSCLC 17.6% | 786-0 renal 24.5% | COLO 205 colon 98.9% | DU-145 prostate 30% | K-562 leukemia 10.4% | MALME-3M melanoma 36.1% | MDA-MB-231 breast 47% | RXF 393 renal 24.5% | SF-268 CNS 21.8% | SF-539 CNS 13.2% | M14 melanoma 15.5%

COc1cc(/C=C/C(=O)c2ccc(N3CCN(C)CC3)cc2)ccc1F
active: K-562 leukemia 7.19%
inactive: NCI-H23 lung 84.4% | NCI-H226 lung 67.3% | NCI-H322M lung 84.2% | HOP-62 NSCLC 86.4% | NCI-H460 lung 102% | HOP-92 NSCLC 54.3% | NCI-H522 lung 97.2% | A549/ATCC NSCLC 76.7% | 786-0 renal 88.4% | COLO 205 colon 64.9% | DU-145 prostate 88.3% | MALME-3M melanoma 103% | MDA-MB-231 breast 103% | RXF 393 renal 98.2% | SF-268 CNS 97.8% | SF-295 CNS 92.5% | SF-539 CNS 65.6% | UACC-257 melanoma 89.8% | M14 melanoma 73.6%

O=C(Nc1cccc(Cl)c1)Nc1nc2ccc([N+](=O)[O-])cc2s1
active: NCI-H23 lung -20.9% | NCI-H226 lung -7.2% | NCI-H322M lung 8.75% | HOP-62 NSCLC -1.84% | NCI-H460 lung 2.75% | HOP-92 NSCLC -11.9% | NCI-H522 lung 2.99% | 786-0 renal 8.65% | COLO 205 colon -54.2% | K-562 leukemia 4.51% | MALME-3M melanoma -9.22% | MDA-MB-231 breast -9.3% | RXF 393 renal -26.4% | SF-268 CNS 9.76% | SF-295 CNS -68.9% | SF-539 CNS 7.66% | UACC-257 melanoma -15.2% | M14 melanoma 0.118%
inactive: A549/ATCC NSCLC 10% | DU-145 prostate 15.2%

O=C(CN1C(=O)S/C(=C\c2ccccc2)C1=O)Nc1ccc(C(=O)/C=C/c2cc3ccccc3nc2Cl)cc1
inactive: NCI-H23 lung 59.3% | NCI-H226 lung 92.2% | NCI-H322M lung 92.2% | HOP-62 NSCLC 87.6% | NCI-H460 lung 88.3% | HOP-92 NSCLC 87.9% | NCI-H522 lung 73.3% | A549/ATCC NSCLC 88.6% | 786-0 renal 94.8% | COLO 205 colon 103% | DU-145 prostate 91.4% | K-562 leukemia 51.2% | MALME-3M melanoma 91.1% | MDA-MB-231 breast 90.2% | RXF 393 renal 109% | SF-268 CNS 81.8% | SF-295 CNS 81% | SF-539 CNS 90.8% | UACC-257 melanoma 71.3% | M14 melanoma 78.8%

O=C(NNc1nc2cc(F)ccc2n2cncc12)c1cnccn1
inactive: NCI-H23 lung 37.4% | NCI-H226 lung 44.6% | NCI-H322M lung 25.4% | HOP-62 NSCLC 36.1% | HOP-92 NSCLC 63.7% | NCI-H522 lung 24.3% | A549/ATCC NSCLC 22.2% | 786-0 renal 10% | COLO 205 colon 19.5% | DU-145 prostate 26.6% | K-562 leukemia 23.9% | MALME-3M melanoma 29.5% | MDA-MB-231 breast 34.1% | RXF 393 renal 68.6% | SF-268 CNS 28.3% | SF-539 CNS 30.1% | UACC-257 melanoma 36.5%
active: NCI-H460 lung 4.66% | SF-295 CNS 0.0659% | M14 melanoma 0.271%

O=C(COc1ccc(C2SCC(=O)N2c2ccc(F)cc2)cc1)c1ccccc1 (stereo not given)
inactive: NCI-H23 lung 95.6% | NCI-H226 lung 91.7% | NCI-H322M lung 98.3% | HOP-62 NSCLC 95.5% | NCI-H460 lung 108% | HOP-92 NSCLC 76.7% | NCI-H522 lung 84.1% | A549/ATCC NSCLC 87.9% | 786-0 renal 102% | COLO 205 colon 112% | DU-145 prostate 104% | K-562 leukemia 91.6% | MALME-3M melanoma 97.9% | MDA-MB-231 breast 81.4% | RXF 393 renal 102% | SF-268 CNS 89.4% | SF-295 CNS 94.5% | SF-539 CNS 102% | UACC-257 melanoma 100% | M14 melanoma 93.6%

Cc1ccccc1NC1CC(=O)N(c2ccc(Cl)cc2Cl)C1=O (stereo not given)
inactive: NCI-H23 lung 102% | NCI-H226 lung 108% | NCI-H322M lung 99% | HOP-62 NSCLC 103% | NCI-H460 lung 104% | HOP-92 NSCLC 78% | NCI-H522 lung 95.7% | A549/ATCC NSCLC 99.8% | 786-0 renal 94.2% | COLO 205 colon 120% | DU-145 prostate 103% | K-562 leukemia 107% | MALME-3M melanoma 98.9% | MDA-MB-231 breast 104% | RXF 393 renal 112% | SF-268 CNS 99.4% | SF-295 CNS 102% | SF-539 CNS 93.1% | UACC-257 melanoma 98.5% | M14 melanoma 102%
